From PubChem BioAssay AID629 (Emory University Molecular Libraries Screening Center, 2007) come the findings set out here.

In all, about 86,000 compounds went through this assay and about 1,400 (1.6%) were called active. This excerpt belongs to a sample that is enriched for actives. Values without a mark were called inactive. Rule as the data show it: active = inhibition above about 50%; inactive = the rest.

Chain of Estrogen receptor (Homo sapiens) (P03372 whole entry, looked up, the tested form may be a part): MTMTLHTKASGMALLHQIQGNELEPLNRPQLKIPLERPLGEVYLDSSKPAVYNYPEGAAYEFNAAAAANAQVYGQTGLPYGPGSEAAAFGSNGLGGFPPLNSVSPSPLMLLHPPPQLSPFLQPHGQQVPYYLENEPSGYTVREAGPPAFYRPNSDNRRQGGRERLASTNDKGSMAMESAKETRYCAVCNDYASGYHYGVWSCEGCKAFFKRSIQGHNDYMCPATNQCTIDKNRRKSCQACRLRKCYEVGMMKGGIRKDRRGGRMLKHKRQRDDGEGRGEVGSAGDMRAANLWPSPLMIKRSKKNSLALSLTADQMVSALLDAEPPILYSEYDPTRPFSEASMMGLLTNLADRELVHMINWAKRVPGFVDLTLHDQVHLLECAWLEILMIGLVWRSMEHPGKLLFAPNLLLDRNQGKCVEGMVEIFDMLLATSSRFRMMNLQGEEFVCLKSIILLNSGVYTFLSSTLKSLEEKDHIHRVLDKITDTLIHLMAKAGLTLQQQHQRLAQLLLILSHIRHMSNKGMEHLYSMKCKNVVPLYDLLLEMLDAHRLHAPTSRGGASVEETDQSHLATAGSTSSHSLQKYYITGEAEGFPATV

This assay addresses Estrogen receptor (Homo sapiens) (UniProt P03372). Briefly: blockers of SRC-1 peptide recruitment to ERα – biochemical, TR-FRET, ERα LBD, estradiol-bound, primary screen (AID 629).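 Also: 0% = receptor plus peptide control and 100% = peptide only without receptor.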 The note with it: TR-FRET ER-alpha LBD / SRC-1 peptide, at 25.6 µM, stronger effect = higher value.
In the case of `Cc1cc(C)c(NC(=O)CN2CCOCCOCCOCCOCC2)c(C)c1`, the inhibition (usually the change of the read-out against control, counted positive when it falls) is 3.92%.
As for `CC(C)(C)C(=O)Cn1c(NCCO)nc2ccccc21`, the inhibition was -7.55%.
Take `CCn1c(=O)c(=O)n(CC)c2cc(S(=O)(=O)N3CCc4ccccc43)ccc21`: the inhibition was -5.41%.
`CCN(CC)C(=O)CSc1nc2ccccc2o1`: the inhibition was -2.4%.
To `Cc1cc(C)c2cc(CN(Cc3nnnn3Cc3ccc(F)cc3)C3CCCC3)c(=O)[nH]c2c1` belongs 7.55%; to `O=c1/c(=C/c2ccc(CNS(=O)(=O)c3ccccc3)o2)sc2n1CCN=2`, 51.2% [fluorescence artefact?] (active); to `Cc1cc(C)n(-c2nnc(C)n2NC(=O)c2cccc(Cl)c2)n1`, -8.09%.
For the compound `O=C(Nc1nc(-c2ccncc2)cs1)C1COc2ccccc2O1` (configuration not stated), the inhibition was 1.84%.
With `c1ccc(-c2cc(-c3nnc4sc(-c5ccccn5)nn34)[nH]n2)cc1`, the inhibition was 54.2% [fluorescence artefact?] (active).
In the case of `COc1ccc(OC)c(-n2nnnc2SCC(=O)Nc2cc(C)ccc2OC)c1`, the inhibition is 4.13%.
Regarding `CCOc1cc(NC(=O)c2ccco2)c(OCC)cc1NC(=O)COc1ccccc1`, the inhibition was 77.7% [fluorescence artefact?] (active).
Regarding `Cc1cccc(N(C(=O)c2ccc(CN3CCOCC3)o2)C(C(=O)NC2CCCCC2)c2ccc(F)cc2)c1` (configuration not stated), the inhibition was 2.65%.
For `CCOC(=O)C1=C(C)NC(SC)=NC1c1ccccc1` (configuration not stated), the inhibition is -2.42%.
With `C/C=C/C(=O)Nc1nnc(C(C)C)s1`, the inhibition was -19.7%.
Take `CCO/C([O-])=N/c1c[n+](N2CCOCC2)no1`: the inhibition was 51.1% (active).
To `Cc1ccnc(N2C(=O)c3ccccc3C2Nc2ccc3c(c2)OCCO3)c1` (configuration not stated) belongs 1.59%; to `Cc1nc(-c2ccc(NC(=O)c3cccs3)cc2)cs1`, -16.8%.
Then `CC(=O)c1cccc(NC(=O)Nc2ccc(C)cc2)c1`, with 4.59%.
For the compound `CC1Cc2ccccc2N1C(=O)CSc1nnc(-c2ccc(S(=O)(=O)N3CCCCC3)cc2)o1` (configuration not stated), the inhibition was 72.8% [fluorescence artefact?] (active).
As for `Cc1cccc(NC(=O)CSc2nnc(-c3ccco3)o2)c1`, the inhibition was -9.42%.
Then `CNC(=O)c1c(NC(NC(=O)c2ccco2)C(=O)c2ccc(Cl)cc2)sc2c1CCCC2` (configuration not stated), with -3.84%; and `Cc1ccc2c(c1)sc1ncc(NC(=O)c3ccccc3)c(=O)n12`, with 53.5% [fluorescence artefact?] (active); and `CCOC(=O)N1CCN(C(=O)c2n[nH]c(=O)c3ccccc23)CC1`, with -4.02%.
Then `COc1ccc(N2CCN(C(=O)CSc3ncnc4c3cnn4-c3ccc(OC)cc3)CC2)cc1`, with -7.43%.
For the compound `O=S(=O)(NCCNS(=O)(=O)c1ccccc1)c1ccccc1`, the inhibition is -4.42%.
As to `O=C(OCC#CCSc1nnc(-c2ccncc2)o1)c1sc2ccccc2c1Cl`, the inhibition is -0.24%.
With `Cc1ccc(NC(=O)CSCC(=O)N2CCOCC2)cc1`, the inhibition is -2.74%.
Then `O=c1nc2s/c(=C\c3ccco3)c(=O)n2nc1Cc1ccccc1`, with 28.7%; and `CC1(c2ccccc2Cl)NC(=O)N(CC(=O)NC(=O)NCc2ccco2)C1=O` (configuration not stated), with 9.78%; and `COc1cccc(-c2nn(C)c3sc(C(=O)N4CCN(c5ccccc5)CC4)cc23)c1`, with 6.81%.
On to `COC(=O)C1=C(C(=O)OC)C2(OC1c1ccc(Br)cc1)C(=O)c1ccccc1C2=O` (configuration not stated), for which the inhibition was -2.52%.
On to `CC(Sc1nc2ccccc2c(=O)n1Cc1ccco1)C(=O)c1ccccc1` (configuration not stated), for which the inhibition is 4.97%.
Take `COC(=O)CSc1nc(C)c2ccc(OC)cc2n1`: the inhibition was -6.48%.
With `COCCn1c(SCc2nnc(-c3ccc(OC)c(OC)c3)o2)nc2sc3c(c2c1=O)CCC3`, the inhibition was -16.5%.
For the compound `COc1nc(NC2CCCCC2)nc(N2CCCCCC2)n1`, the inhibition was 6.7%.
Consider `O=C(Cn1cc(C(=O)c2cccs2)c2ccccc21)NCc1cccs1`, for which the inhibition is 4.67%.
As to `O=C(Cc1c[nH]c2ccccc12)OCCOC(=O)Cc1c[nH]c2ccccc12`, the inhibition is -4.73%.
Regarding `CCOC(=O)N1CCN(C(=O)c2nn(-c3ccc(C)cc3)c(=O)c3c2c2ccccc2n3C)CC1`, the inhibition is 58.7% [fluorescence artefact?] (active).
Turning to `CCCCNC(=O)C1(c2ccc(OC)cc2)CCOCC1`, the inhibition was 25.4%.
Then `CCCCCN1CC(O)=C(c2nc(-c3ccc(Cl)cc3)cs2)C1=N`, with 65.8% [fluorescence artefact?] (active).
On to `COc1ccccc1NC(=O)CN1CCN(S(=O)(=O)c2ccc(Br)cc2)CC1`, for which the inhibition is 39.3%.
With `Cc1ccc(SCC(=O)c2cc(C)c(OC(=S)N(C)C)c(C)c2)cc1`, the inhibition was 1.54%.
`Cc1ccc(CN(C(=O)c2sc3ccccc3c2Cl)C2CCS(=O)(=O)C2)cc1` (configuration not stated): the inhibition is 6.88%.
`Cc1cccc(NC(=O)Cn2cc(C(=O)c3ccco3)c3ccccc32)c1`: the inhibition was 52.3% (active).
On to `CS(=O)(=O)N(CC(=O)NCc1ccco1)c1ccc2c(c1)OCO2`, for which the inhibition is 53.8% (active).
To `CC(C)CCNC(=O)CC1C(=O)N(Cc2ccccc2)C(C)c2nc3ccccc3n21` (configuration not stated) belongs -8.13%.
As for `CCCCOc1ccc(C(=O)NCc2ccncc2)cc1`, the inhibition is 1.95%.
As to `O=C(Nc1ccc2oc(-c3ccc4ccccc4c3)nc2c1)c1cccs1`, the inhibition is 55% (active).
Consider `COC(=O)c1cnn2c(C(F)(F)F)cc(-c3ccco3)nc12`, for which the inhibition is 62.1% (active).
Then `CCOC(=O)N1CCN(C(=O)c2cc3c(ccc4ccccc43)oc2=O)CC1`, with -9.07%.
`O=C(Nc1ccccc1)Nc1ccccc1C(=O)NCc1ccco1`: the inhibition is -4.11%.
Take `CCN(CC)CC(=O)c1c[nH]c2ccc(OC)cc12`: the inhibition was -8.61%.
Regarding `O=C(NCc1ccccn1)c1cc2ccccc2oc1=O`, the inhibition was -3.07%.
As to `CCc1ccccc1NC1c2ccccc2C(=O)N1c1cccnc1` (configuration not stated), the inhibition is -8.02%.
As for `CC1(C)C2CCC13CS(=O)(=O)NC3C2` (configuration not stated), the inhibition is 3.36%.
To `FC(F)(F)c1nnc2sc(-c3ccco3)nn12` belongs 2.64%.
Take `Cc1cccc(-c2noc(-c3ccc(F)cc3)n2)c1`: the inhibition is -21.4%.
